{
  "source": "ChEMBL document CHEMBL4888484",
  "about": "“Replenishing the malaria drug discovery pipeline: Screening and hit evaluation of the MMV Hit Generation Library 1 (HGL1) against asexual blood stage Plasmodium falciparum ,using a nano luciferase reporter read-out” (2022)",
  "note": "The whole screen tested about 150,000 compounds, of which about 540 (0.36%) showed an effect of 50% or more. The sample as a whole holds a higher share of strong results than the screen did.",
  "data": [
    {"test_system": "Plasmodium falciparum", "assay": "Primary screen in NF54 nanoGlo assay, in single point, at 2uM, 72h; a lower Z score goes with more inhibition", "format": "functional, Erythrocyte", "details": "timepoint 72 hour", "units": {"% Inhibition": "%"}, "values": [
      {"compound": "O=C(Nc1cccc2cccnc12)c1ccccn1", "% Inhibition": 79, "Z score": -8.04},
      {"compound": "Cc1ccc(S(=O)(=O)c2c(NS(=O)(=O)c3ccccc3)n(CCc3ccccc3)c3nc4ccccc4nc23)cc1", "% Inhibition": 99, "Z score": -11.17},
      {"compound": "Cc1ccc(-c2cc(C(=O)N(Cc3cccs3)[C@H]3CCS(=O)(=O)C3)no2)cc1F", "% Inhibition": -11, "Z score": 2.15},
      {"compound": "CCc1nnc(NCC(C)(C)CCS(C)(=O)=O)c(C#N)c1CC", "% Inhibition": 2, "Z score": -0.31},
      {"compound": "COCC(=O)N[C@H]1CO[C@H]2[C@@H]1OC[C@@H]2Nc1nccc(-c2cccc(C#N)c2)n1", "% Inhibition": 50, "Z score": -0.95},
      {"compound": "CCS(=O)(=O)N1CCC(N2C(=O)[C@@H]3CC[C@@H](c4ccccc4)N3C2=O)CC1", "% Inhibition": 42, "Z score": 0.94},
      {"compound": "O=C1O[C@H]2CN(CCCc3ccccc3)C[C@H]2N1Cc1ccccn1", "% Inhibition": -16, "Z score": 1.43},
      {"compound": "COc1ccnc(-c2cc(O)cc(CC[C@H]3CCCCN3)c2)n1", "% Inhibition": -4, "Z score": 0.49},
      {"compound": "CC(C)c1nc(O)cc(CN2CCCCC2)n1", "% Inhibition": 33, "Z score": 1.16},
      {"compound": "Cc1ccc(CC[C@H]2Nc3ccccc3C(c3ccccc3)(c3ccccc3)O2)o1", "% Inhibition": 81, "Z score": -13.4},
      {"compound": "Cc1cccc2ncc(C(=O)N[C@@]34COC[C@@H]3C4)n12", "% Inhibition": -12, "Z score": 1.31},
      {"compound": "Cc1ccc(CNC(=O)[C@]2(C)Cn3nc(C)cc3C(=O)N2c2ccc3c(c2)OCCO3)cc1", "% Inhibition": -1, "Z score": 0.18},
      {"compound": "COc1ccc(CCNc2nc(-c3ccc(OC)cc3)c3c(N)n(-c4ccc(OC)cc4)nc3n2)cc1", "% Inhibition": -13, "Z score": 2.28},
      {"compound": "COc1ccc2[nH]c3c(c2c1)CCN(C(=O)c1ccc(C)c(C)c1)[C@@H]3c1ccccc1OC", "% Inhibition": 84, "Z score": -11.27},
      {"compound": "CCOc1cc(C(=O)Nc2ccc3nc4c(c(Nc5ccc(OC)c(OC)c5)c3c2)CCCC4)cc(OCC)c1OCC", "% Inhibition": 93, "Z score": -11.16},
      {"compound": "COc1ccc(-c2ccnc(N[C@H]3CCN(C4CCOCC4)C3=O)n2)cc1", "% Inhibition": -13, "Z score": 2.48},
      {"compound": "COCCN1C(=O)[C@@H]2C(Cc3ccc(O)cc3)NC3(C(=O)Nc4c(C)cc(C)cc43)[C@@H]2C1=O", "note": "(stereo partly specified)", "% Inhibition": -3, "Z score": 0.41},
      {"compound": "Cc1cc(C)cc(OC[C@@H](O)CNC(C)(C)CC(C)(C)C)c1", "% Inhibition": -3, "Z score": 0.43},
      {"compound": "COc1ccc(Cn2c(C)c(C3=CCN(S(=O)(=O)c4cc(C)c(C)cc4C)CC3)c3ccccc32)cc1", "% Inhibition": 0, "Z score": 0.05},
      {"compound": "CCN1CCOC(C(=O)N2CCCC(COc3ccccc3)C2)C1", "note": "(stereo unspecified)", "% Inhibition": -11, "Z score": 1.91},
      {"compound": "CCc1ncnc(N2CC[C@H](Cc3nnn[nH]3)C2)c1F", "% Inhibition": -13, "Z score": 1.77},
      {"compound": "NS(=O)(=O)c1cnc(N[C@H]2CCc3ccc(F)cc32)s1", "% Inhibition": -3, "Z score": 0.33},
      {"compound": "OC[C@H]1CCCN(CCNc2ccc3cc(Cl)ccc3n2)C1", "% Inhibition": 12, "Z score": -1.36},
      {"compound": "CCn1c(CCc2cccc(NC(=O)Nc3ccccc3)c2)nc2ccccc21", "% Inhibition": 1, "Z score": -0.11},
      {"compound": "CC(C)CCn1c(=O)c(-c2ccc3ccccc3n2)cc2ccccc21", "% Inhibition": -1, "Z score": 0.07},
      {"compound": "CC(C)(C)OC(=O)N[C@@H]1CCCN(Cc2nc(-c3ccco3)no2)C1", "% Inhibition": -11, "Z score": 1.1},
      {"compound": "COc1ccc2cc(C(=O)NCc3ccnc(Oc4ccccc4)c3)[nH]c2c1", "% Inhibition": -7, "Z score": 1.13},
      {"compound": "C[C@H](NCCn1cccn1)C(=O)N1CCCCC1", "% Inhibition": 3, "Z score": -0.33}
    ]}
  ]
}
